Inconclusive results are not listed. The source made the active and inactive calls. Calls come from the whole dose curve; tested in HEK293 reporter line.
Test: qHTS for Inhibitors of the Functional Ribonucleoprotein Complex (vRNP) of Lymphocytic Choriomeningitis Arenaviruses (LCMV): Viability assay - alamar blue signal for LCMV Primary Screen (AID 1347085); note: nearly all actives have a fitted effect of over 80% in size
Conditions: alamar blue viability counter-screen, LCMV vRNP screen cells; series mostly up to 57.5 µM; activity change, negative = lower viability: at the top concentration
% is set by controls: 0 for no effect and ±100 for the full control effect; potency is the fitted concentration of half-maximal effect.

Row | SMILES | Potency | activity change, negative = lower viability
1 | C[C@@H](N)C1CCC(C(=O)Nc2ccncc2)CC1 (some centres not stated) | 0.863 µM (active) | –
2 | C=CCn1c(=O)c2cnc(Nc3ccc(N4CCN(C)CC4)cc3)nc2n1-c1cccc(C(C)(C)O)n1 | 0.611 µM (active) | –
3 | C[C@@H](O[C@H]1OCCN(Cc2n[nH]c(=O)[nH]2)[C@@H]1c1ccc(F)cc1)c1cc(C(F)(F)F)cc(C(F)(F)F)c1 | – | -29% (inactive)
4 | CCn1cc(C(=O)O)c(=O)c2cc3c(cc21)OCO3 | inactive | –
5 | COc1ccc2c(c1)CC[C@H]1[C@@H]2CC[C@]2(C)[C@@H](NCCCCCCN3C(=O)C=CC3=O)CC[C@H]12 | – | 1.03% (inactive)
6 | NCCO | – | 8.84% [at 115 µM] (inactive)
7 | CCCCCN(CCC12CC3CC(CC(C3)C1)C2)C(=O)NCCCc1ccncc1 | – | 6.09% (inactive)
8 | N[C@H]1C(O)O[C@H](CO)[C@@H](O)[C@@H]1O (some centres not stated) | – | 8.75% (inactive)
9 | O=C(NO)c1ccccc1 | – | 11.6% [at 115 µM] (inactive)
10 | Cc1[nH]nc2ccc(-c3cncc(OC[C@@H](N)Cc4ccccc4)c3)cc12 | 1.37 µM (active) | –
11 | Cc1cn(-c2cc(NC(=O)c3ccc(C)c(Nc4nccc(-c5cccnc5)n4)c3)cc(C(F)(F)F)c2)cn1 | – | 8.16% (inactive)
12 | O=C(O)c1ccc2cc(-c3ccc(O)c(C45CC6CC(CC(C6)C4)C5)c3)ccc2c1 | – | 2.92% (inactive)
13 | Clc1ccccc1CN1CCc2sccc2C1 | inactive | –
14 | NC(=O)c1ccc(I)c([N+](=O)[O-])c1 | – | -17.2% (inactive)
15 | C[N+]1(C)C2CC(OC(=O)[C@H](CO)c3ccccc3)CC1C1OC12 (some centres not stated) | inactive | –
16 | O=[N+]([O-])c1cccc(S(=O)(=O)NCCNS(=O)(=O)c2cccc([N+](=O)[O-])c2)c1 | – | -19.4% (inactive)
17 | N#C/C(=C1\SCC(c2ccccc2Cl)S1)n1ccnc1 (configuration not stated) | – | -6.99% (inactive)
